# Assay results published in PubChem BioAssay.
# The source made the active and inactive calls. Unless noted, how the calls were made is not given here.
# Experiments:
# [1] = tested on: Wnt5a (protein binding on small-molecule microarray); test: small molecules binding Wnt5a protein – biophysical, small-molecule microarray, 635/667 nm fluorescence, primary screen (AID 1142); settings: 635 nm fluorescence, higher = more signal;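 further: fluorescence read at 667 nm with signal to noise per printed feature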
# [2] = ATP-based viability of Huh7 replicon cells – cell-based, CellTiter-Glo luminescence, basal, 48 h, cytotoxicity control for HCV replication inhibitor project, primary screen (AID 1143); settings: higher = more signal, called active from +8 up or from −8 down;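 further: Huh7 hepatoma cells carrying a hepatitis C replication reporter with no stimulus; test concentration not given here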
# [3] = Pseudomonas biofilm growth suppression – PAO1 strain, BacTiter-Glo luminescence, LB-PBS, primary screen (AID 1144); settings: P. aeruginosa PAO1 biofilm, 12 h, higher = more signal
# [4] = basal CRE-LacZ reporter activity in PC12 – cell-based, unstimulated, primary screen (AID 1145); settings: no forskolin, luminescence, 4.5 h, higher = more signal, called active from +8 up or from −8 down
# [5] = forskolin-driven CRE-LacZ activity in PC12 – cell-based, CRE-LacZ reporter, forskolin-stimulated, primary screen (AID 1146); settings: luminescence, 4.5 h, higher = more signal, called active from +8 up or from −8 down;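 further: PC12 cells with 6xCRE LacZ reporter stimulated by forskolin 10 µM; beta-galactosidase reporter signal reflecting CREB driven transcription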
# [6] = molecular target: Streptavidin (Streptomyces avidinii) (UniProt P22629); test: compounds binding control protein streptavidin – biophysical, small-molecule microarray, 635/667 nm fluorescence, artefact control for SMM compound annotation, primary screen (AID 1147); settings: higher = more signal;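 further: signal reflects streptavidin binding to arrayed compounds as a control protein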
# Streptavidin (Streptomyces avidinii), sequence (P22629 whole entry, looked up): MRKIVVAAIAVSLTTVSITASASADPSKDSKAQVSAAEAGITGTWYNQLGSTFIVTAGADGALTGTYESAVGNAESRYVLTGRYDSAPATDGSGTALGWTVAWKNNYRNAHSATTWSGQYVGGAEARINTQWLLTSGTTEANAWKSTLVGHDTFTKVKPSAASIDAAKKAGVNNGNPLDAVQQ
# [7] = probe aInhba binding on compound microarray – biochemical, small-molecule microarray, 635/667 nm fluorescence, primary screen (AID 1148); settings: higher = more signal;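 further: score merges 667nm spot fluorescence with signal-to-noise for antibody binding to printed compounds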
# [8] = molecular target: Torsin-1A (Homo sapiens) (UniProt O14656); test: TOR1A wild-type binding on microarray – cell lysate, small-molecule microarray, lysate, 635/667 nm, primary screen (AID 1149); settings: COS7 hTOR1A-WT lysate, 635 nm fluorescence, higher = more signal
# Torsin-1A (Homo sapiens), sequence (O14656 whole entry, looked up): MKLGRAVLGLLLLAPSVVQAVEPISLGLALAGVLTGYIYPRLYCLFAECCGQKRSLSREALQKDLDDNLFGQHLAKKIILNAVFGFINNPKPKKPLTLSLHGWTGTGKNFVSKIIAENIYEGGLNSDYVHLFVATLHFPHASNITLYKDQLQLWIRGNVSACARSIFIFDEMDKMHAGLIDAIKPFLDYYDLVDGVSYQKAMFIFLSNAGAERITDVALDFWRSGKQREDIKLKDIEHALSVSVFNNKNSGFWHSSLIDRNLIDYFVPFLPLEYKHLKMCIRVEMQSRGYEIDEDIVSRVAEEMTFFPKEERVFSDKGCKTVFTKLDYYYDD
# [9] = molecular target: Torsin-1A (Homo sapiens) (UniProt O14656); test: torsin A mutant lysate binding on microarrays – cell lysate, small-molecule microarray, COS7 lysate, 635/667 nm fluorescence, primary screen (AID 1150); settings: COS7 hTOR1A mutant lysate, 635 nm fluorescence, higher = more signal;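 further: score pools 667 nm emission and signal to noise measuring lysate protein binding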
# [10] = tested on: Sonic hedgehog protein (Shh); test: Sonic hedgehog microarray binding compounds – biochemical, small-molecule microarray, 635/667 nm fluorescence, primary screen (AID 1151); settings: 635 nm fluorescence, higher = more signal;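 further: Shh protein binding to compounds spotted on small-molecule microarray slides; score combines spot fluorescence intensity with signal-to-noise across triplicate slides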
# [11] = optical density shifts of acrAB sulA E. coli – strain DRC41, OD650, 48 h, E. coli filamentation inducer project, primary screen (AID 1152); settings: higher = more signal, called active from +8 up or from −8 down;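 further: E. coli MC1000 strain DRC41 lacking acrAB efflux pump and sulA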
# [12] = probe aLefty1 binding on compound microarray – biochemical, small-molecule microarray, 635/667 nm fluorescence, primary screen (AID 1153); settings: higher = more signal;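 further: score merges spot fluorescence with signal-to-noise ratio from the scanned slide images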
# [13] = plasmodial surface anion channel blockers, osmotic lysis – cell-based, P. falciparum Indochina, OD700, 1 h, primary screen (AID 1154); settings: P. falciparum Indochina infected RBC osmotic lysis, higher = more signal, called active from +8 up or from −8 down
# [14] = plasmodial surface anion channel blockers, osmotic lysis – cell-based, P. falciparum Indochina, OD700, 2 h, primary screen (AID 1155);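 further: lysis reports solute entry through the parasite surface anion channel PSAC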; settings: P. falciparum Indochina infected erythrocytes, higher = more signal, called active from +8 up or from −8 down
# [15] = changes in parasitized red cell lysis, either direction – P. falciparum Indochina, OD700, 3 h, PSAC antagonist project, primary screen (AID 1156); settings: P. falciparum-infected erythrocytes, osmotic lysis, higher = more signal, called active from +8 up or from −8 down
# [16] = plasmodial surface anion channel blockers, osmotic lysis – cell-based, P. falciparum Indochina, OD700, 18 h, primary screen (AID 1157); settings: P. falciparum Indochina infected erythrocytes, osmotic lysis OD700, 18 h; higher = more signal, called active from +8 up or from −8 down
# [17] = S6 kinase pathway phospho-S6 level changes – cell-based, A549, cytoblot, luminescence, serum-stimulated, primary screen (AID 1158); settings: 5 h, higher = more signal;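 further: serum-stimulated A549 lung adenocarcinoma cells; signal is phosphorylated S6 detected by cytoblot immunostaining with HRP secondary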
# [18] = molecular target: NADPH oxidase 2 (Homo sapiens) (UniProt P04839); test: compounds shifting NOX2 Amplex Red fluorescence – cell-based, HEK293-NOX2, PMA-stimulated, NOX inhibitor project, primary screen (AID 1159); settings: 45 min, higher = more signal, called active from +8 up or from −8 down; further: test concentration not given here
# NADPH oxidase 2 (Homo sapiens), sequence (P04839 whole entry, looked up): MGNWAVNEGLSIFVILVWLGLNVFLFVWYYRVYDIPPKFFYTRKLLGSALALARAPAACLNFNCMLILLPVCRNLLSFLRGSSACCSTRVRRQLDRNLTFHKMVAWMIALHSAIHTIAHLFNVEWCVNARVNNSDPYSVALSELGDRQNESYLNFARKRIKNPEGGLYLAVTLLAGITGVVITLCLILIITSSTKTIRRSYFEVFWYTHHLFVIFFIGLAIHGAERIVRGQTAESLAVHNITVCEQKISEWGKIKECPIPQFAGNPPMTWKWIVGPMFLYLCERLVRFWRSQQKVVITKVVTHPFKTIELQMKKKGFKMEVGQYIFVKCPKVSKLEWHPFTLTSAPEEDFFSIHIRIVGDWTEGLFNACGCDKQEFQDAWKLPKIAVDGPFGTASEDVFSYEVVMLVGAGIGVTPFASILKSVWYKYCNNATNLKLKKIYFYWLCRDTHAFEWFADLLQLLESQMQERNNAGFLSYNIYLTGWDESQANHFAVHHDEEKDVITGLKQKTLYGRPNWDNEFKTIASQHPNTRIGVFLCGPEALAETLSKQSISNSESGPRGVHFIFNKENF
# [19] = molecular target: NADPH oxidase 4 (Homo sapiens) (UniProt Q9NPH5); test: compounds shifting NOX4 Amplex Red fluorescence – cell-based, HEK293-NOX4, tetracycline-induced, NOX inhibitor project, primary screen (AID 1160); settings: HEK293-NOX4, Amplex Red H2O2 fluorescence, 45 min; higher = more signal, called active from +8 up or from −8 down
# NADPH oxidase 4 (Homo sapiens), sequence (Q9NPH5 whole entry, looked up): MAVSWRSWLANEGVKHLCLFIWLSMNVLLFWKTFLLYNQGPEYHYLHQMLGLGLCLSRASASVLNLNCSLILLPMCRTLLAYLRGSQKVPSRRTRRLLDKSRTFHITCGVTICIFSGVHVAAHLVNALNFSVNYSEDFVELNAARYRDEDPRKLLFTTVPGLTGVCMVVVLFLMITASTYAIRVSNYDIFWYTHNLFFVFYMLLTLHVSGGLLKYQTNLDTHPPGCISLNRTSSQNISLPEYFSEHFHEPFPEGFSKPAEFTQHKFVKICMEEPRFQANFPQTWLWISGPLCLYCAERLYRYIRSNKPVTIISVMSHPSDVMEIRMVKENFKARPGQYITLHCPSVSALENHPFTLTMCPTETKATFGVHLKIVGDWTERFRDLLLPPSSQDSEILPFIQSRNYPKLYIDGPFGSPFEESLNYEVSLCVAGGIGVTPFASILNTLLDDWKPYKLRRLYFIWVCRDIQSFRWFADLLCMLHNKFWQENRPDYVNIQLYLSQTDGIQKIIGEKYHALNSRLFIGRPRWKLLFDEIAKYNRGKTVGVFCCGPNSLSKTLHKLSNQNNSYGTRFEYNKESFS
# [20] = molecular target: NADPH oxidase 5 (Homo sapiens) (UniProt Q96PH1); test: compounds shifting NOX5 Amplex Red fluorescence – cell-based, HEK293-NOX5, NOX inhibitor project, primary screen (AID 1161); settings: HEK293-NOX5, ionomycin, 45 min, higher = more signal
# NADPH oxidase 5 (Homo sapiens), sequence (Q96PH1 whole entry, looked up): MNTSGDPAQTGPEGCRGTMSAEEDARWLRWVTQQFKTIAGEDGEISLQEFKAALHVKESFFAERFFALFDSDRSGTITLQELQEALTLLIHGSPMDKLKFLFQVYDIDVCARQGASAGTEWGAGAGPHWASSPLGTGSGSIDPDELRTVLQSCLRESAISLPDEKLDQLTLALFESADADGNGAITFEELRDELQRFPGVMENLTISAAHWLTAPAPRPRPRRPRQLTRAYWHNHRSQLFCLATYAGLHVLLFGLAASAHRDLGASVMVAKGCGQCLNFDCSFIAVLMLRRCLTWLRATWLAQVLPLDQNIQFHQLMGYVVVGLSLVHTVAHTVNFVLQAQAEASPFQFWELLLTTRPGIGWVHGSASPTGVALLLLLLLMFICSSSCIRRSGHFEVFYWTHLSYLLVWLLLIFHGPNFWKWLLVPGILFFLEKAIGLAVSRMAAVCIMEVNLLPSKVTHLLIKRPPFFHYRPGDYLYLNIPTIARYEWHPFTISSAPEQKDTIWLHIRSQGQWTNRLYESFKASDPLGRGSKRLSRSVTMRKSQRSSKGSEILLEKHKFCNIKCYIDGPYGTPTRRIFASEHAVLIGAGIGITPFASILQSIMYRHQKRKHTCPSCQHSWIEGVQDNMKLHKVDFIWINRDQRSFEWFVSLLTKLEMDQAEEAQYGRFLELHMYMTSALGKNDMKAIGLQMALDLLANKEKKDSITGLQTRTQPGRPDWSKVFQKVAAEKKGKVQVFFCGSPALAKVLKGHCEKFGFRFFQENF
SMILES,composite z-score [1],z-score [2],z-score [3],z-score [4],z-score [5],composite z-score [6],composite z-score [7],composite z-score [8],composite z-score [9],composite z-score [10],z-score [11],composite z-score [12],z-score [13],z-score [14],z-score [15],z-score [16],z-score [17],z-score [18],z-score [19],z-score [20]
CN1C(=O)C2C(C1=O)C1C=C(CCCO)C2C(C2CC2)N1Cc1cccc(OC(F)(F)F)c1 (stereo not given),-0.317,-0.591 (inactive),0.55 (inactive),-0.348 (inactive),1.3 (inactive),0.851,-0.101,1.03,1.76,-0.525,-0.771 (inactive),-0.295,1.34 (inactive),0.505 (inactive),0.627 (inactive),0.402 (inactive),-0.546,0.561 (inactive),0.568 (inactive),1.2
C=C(CCCC)/C(=C/C[C@@H](OC(C)=O)c1ccc(CO)o1)c1cnc2ccccc2c1,0.401,-0.257 (inactive),-0.134 (inactive),2.76 (inactive),0.128 (inactive),0.843,0.0536,1.18,1.13,1.39,0.105 (inactive),0.0077,9.2 (active),1.25 (inactive),2.11 (inactive),0.406 (inactive),0.509,-0.383 (inactive),-0.837 (inactive),-0.426
COC(=O)[C@@]1(Cc2ccccc2)N=C(c2ccc(OCCCO)cc2)O[C@H]1c1ccccc1CN=[N+]=[N-],0.289,-5.03 (inactive),-0.621 (inactive),-0.435 (inactive),-1.97 (inactive),-0.12,0.0227,0.009,0.668,1.88,1.11 (inactive),0.313,23 (active),7.26 (inactive),-0.202 (inactive),2.21 (inactive),0.239,-6.02 (inactive),-0.914 (inactive),-3.31
O=C1O[C@@H](c2ccccc2)[C@@H](c2ccccc2)N2[C@@H](c3ccc(OCCO)cc3)[C@]3(C(=O)Nc4ccc(C#CC5(O)CCCCCC5)cc43)[C@@H](C(=O)O)[C@H]12,0.213,-0.72 (inactive),-0.448 (inactive),-0.0246 (inactive),0.371 (inactive),0.351,-0.0695,0.562,0.695,0.633,1.87 (inactive),-0.0862,-1.17 (inactive),-0.927 (inactive),-8.35 (active),-0.76 (inactive),0.169,2.21 (inactive),-0.56 (inactive),0.314
COC(=O)C[C@H]1O[C@@]2(C[C@@H]1[Si](C)(C)C)C(=O)N(C)c1ccccc12,0.0074,-1.43 (inactive),-0.355 (inactive),2.3 (inactive),-0.923 (inactive),0.327,-0.0468,0.185,0.117,1.44,3.12 (inactive),0.14,-1.14 (inactive),-0.694 (inactive),-1.23 (inactive),-1.92 (inactive),0.953,-0.465 (inactive),0.764 (inactive),1.21
CC(C)=C1C(=O)C(c2ccccc2)=C2CN3C(=O)N(CCc4ccccc4)C(=O)[C@]3(C)[C@H]21,-0.0006,-2.42 (inactive),0.64 (inactive),0.0177 (inactive),0.839 (inactive),0.509,-0.016,-0.656,-0.124,-0.223,-2.52 (inactive),0.298,28.2 (active),24.2 (active),1.63 (inactive),1.62 (inactive),-0.832,-1.16 (inactive),-1.55 (inactive),-0.718
C[C@@H]1NC(=O)C([C@@H](C)OCc2ccccc2)NC(=O)[C@@]23C(=O)N[C@@H](Cc4ccccc4)C2[C@H](C)[C@@]2(C)O[C@H]2C3/C=C/C/C=C\CNC1=O (stereo not given in full),0.0076,-0.371 (inactive),0.571 (inactive),-0.507 (inactive),0.428 (inactive),-1.07,-0.25,0.0772,0.0936,1.12,-0.999 (inactive),-0.147,2.36 (inactive),-0.169 (inactive),0.604 (inactive),0.182 (inactive),-0.093,0.715 (inactive),-0.942 (inactive),0.467
CCCC=C(CCC)[C@@H](NC(=O)c1ccc(C(F)(F)F)cc1)c1ccc(C(F)(F)F)cc1,0.63,-2.78 (inactive),0.429 (inactive),0.779 (inactive),0.34 (inactive),0.48,0.207,0.342,0.587,-0.605,-1.35 (inactive),0.792,1.23 (inactive),0.588 (inactive),-0.957 (inactive),1.25 (inactive),-0.523,-0.0499 (inactive),-0.414 (inactive),2.97
O=C1C2C=CC(C(O)c3ccc([N+](=O)[O-])cc3)N(Nc3ccccc3F)C2C(=O)N1c1ccccc1 (stereo not given),0.164,-0.631 (inactive),-0.242 (inactive),0.743 (inactive),0.402 (inactive),0.428,0.0028,0.16,0.52,-0.449,-1.36 (inactive),0.0625,9.91 (active),0.885 (inactive),0.458 (inactive),0.586 (inactive),-0.888,-2.54 (inactive),-4.13 (inactive),-3.11
C[C@@H]1ON(c2ccccc2)[C@H](c2ccccc2)[C@H]1C(=O)O,-0.0071,0.343 (inactive),-0.525 (inactive),0.308 (inactive),0.411 (inactive),0.0265,0.134,0.404,-0.115,1.01,-0.0929 (inactive),0.106,0.348 (inactive),-0.299 (inactive),-0.142 (inactive),-0.136 (inactive),0.0366,-0.436 (inactive),0.24 (inactive),0.46
CC(C)NC(=O)[C@@]1(c2ccc([N+](=O)[O-])cc2)CC(=O)N(CC23CC4CC(CC(C4)C2)C3)[C@@H]1c1ccc(CO)cc1,0.821,-4.42 (inactive),-0.336 (inactive),0.362 (inactive),0.795 (inactive),0.771,1.19,1.17,1.36,1.95,-0.323 (inactive),1.56,2.3 (inactive),0.814 (inactive),1.86 (inactive),0.204 (inactive),-0.248,-0.108 (inactive),-1.02 (inactive),-0.0647
COc1ccc([Si](C)(C)[C@@H]2[C@@H](CC(=O)N(CCO)Cc3ccccc3)O[C@]3(C(=O)N(Cc4ccc(I)cc4)c4ccccc43)[C@H]2C)cc1,0.29,-4.48 (inactive),-0.129 (inactive),-0.505 (inactive),-0.905 (inactive),0.349,1.22,0.402,0.603,2.01,0.452 (inactive),1.03,5.81 (inactive),1.02 (inactive),0.408 (inactive),0.794 (inactive),0.421,0.454 (inactive),1.6 (inactive),1.55
COc1ccc(C#Cc2ccc3c(c2)[C@]2(C(=O)N3)[C@H](C(=O)O)[C@H]3C(=O)O[C@H](c4ccccc4)[C@H](c4ccccc4)N3[C@@H]2c2ccccc2OCCO)cc1,0.119,-5.87 (inactive),-1.75 (inactive),1.43 (inactive),4.81 (inactive),0.904,-0.413,0.65,0.643,1.63,0.987 (inactive),-0.707,-0.357 (inactive),-0.566 (inactive),-10.3 (active),-2.29 (inactive),1.56,2.09 (inactive),-0.415 (inactive),-2.32
COCCOC(=O)N1C(=O)[C@@]2(c3cc(C#CCNC(N)=O)ccc31)[C@H](C(=O)Nc1nc3ccccc3s1)[C@H]1C(=O)O[C@H](c3ccccc3)[C@H](c3ccccc3)N1[C@@H]2c1ccccc1OCCO,0.553,-2.11 (inactive),-0.264 (inactive),-0.465 (inactive),-0.154 (inactive),0.158,0.152,0.508,0.0351,1.82,1.14 (inactive),0.646,2.15 (inactive),0.215 (inactive),0.483 (inactive),-1.08 (inactive),2.18,1.41 (inactive),0.695 (inactive),0.934
C=C(CCCC)/C(=C/C[C@H](OC(=O)c1ccncc1)c1ccc(OCCO)cc1)c1cnc2ccccc2c1,0.766,-1.17 (inactive),0.15 (inactive),10.9 (active),-0.574 (inactive),1.83,-0.0221,1.03,0.667,1.4,0.339 (inactive),0.127,26.5 (active),11.9 (active),1.98 (inactive),1.31 (inactive),-0.594,-0.0888 (inactive),0.589 (inactive),-0.964
CN1C(=O)[C@@H]2[C@@H](CC(COc3ccccc3)=C3[C@@H](CCc4ccccc4)OB(O)C[C@@H]32)C1=O,0.0305,-0.706 (inactive),0.32 (inactive),1.76 (inactive),0.89 (inactive),-0.156,-0.128,0.179,0.0191,0.394,-0.759 (inactive),-0.191,4.5 (inactive),0.626 (inactive),-0.488 (inactive),0.133 (inactive),-0.202,0.693 (inactive),0.41 (inactive),0.82
[N-]=[N+]=NCc1ccccc1[C@@H]1OC(c2ccc(OCCCO)cc2)=N[C@]1(Cc1ccccc1N=[N+]=[N-])C(=O)O,1.04,-2.25 (inactive),-1.09 (inactive),0.526 (inactive),-0.638 (inactive),0.488,0.587,0.177,0.585,-0.379,0.0786 (inactive),0.865,22.9 (active),6.73 (inactive),3.2 (inactive),0.982 (inactive),0.0708,-1.51 (inactive),-0.241 (inactive),0.58
